Results filed as inconclusive are left out. Calls of active or inactive are those of the source. Unless noted, the call rests on the fitted dose curve; in most records, active means well fitted curve in the direction sought with a large enough effect in the repeat runs; inconclusive means weak or mixed curves; inactive means no such curve, though single readings can be large; an effect the other way counts as inactive or inconclusive.

Assay [1] is described as follows: qHTS assay to identify aromatase inhibitors - cell viability counter screen (AID 743084).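 Further: cells stimulated with testosterone during compound exposure; nearly all actives have a fitted effect of over 55% in size.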 Further: potency means the concentration at half of the fitted maximal effect. In general terms: qHTS replaces the single test concentration by a dilution series.
The nature of assay [2]: qHTS assay to identify small molecule that activate the aryl hydrocarbon receptor (AhR) signaling pathway - cell viability counter screen (AID 743086). Further: nearly all actives have a fitted effect of over 45% in size. Further: potency means the concentration at half of the fitted maximal effect. In a few lines: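 HepG2-AhR-luc (HG2L7.5c1) cells, 4000/well, were preincubated 5 h at 37C, exposed to compound in qHTS format for 24 hr at 37C, then given CellTiter-Fluor for 30 min; viability was read as fluorescence in the reporter wells.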

The target of assay [3] is Peroxisome proliferator-activated receptor gamma (Homo sapiens) (UniProt P37231). As to the kind of experiment: qHTS assay to identify small molecule agonists of the peroxisome proliferator-activated receptor gamma (PPARg) signaling pathway (AID 743094; active means well fitted activation curve with a large enough effect in the signal ratio in the repeat runs, not every such curve was filed as active; the % refers to the signal ratio). Summed up: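 Agonist activity was taken from a beta-lactamase reporter (FRET substrate, 1 h at room temperature) in HEK293H cells carrying a PPARg UAS-bla construct. Compounds in DMSO were incubated 17 h at 37C after a 5 h cell pre-incubation.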

The nature of assay [4]: qHTS assay to identify small molecule antagonists of the peroxisome proliferator-activated receptor gamma (PPARg) signaling pathway - cell viability counter screen (AID 743194). Further: nearly all actives have a fitted effect of over 55% in size. Summed up: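 PPARg-UAS-bla HEK293H cells were plated, rested 5 h at 37 C, then treated with compounds plus rosiglitazone (50 nM final) for 17 h at 37 C; viability was then read by CellTiter-Glo luminescence after 30 min at room temperature.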

Assay [5] is described as follows: qHTS assay for small molecule agonists of the antioxidant response element (ARE) signaling pathway (AID 743202; active means well fitted activation curve with a large enough effect in the signal ratio in the repeat runs, not every such curve was filed as active; the % refers to the signal ratio). In a few lines: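 Following a 16 h, 37 C exposure of reporter HepG2 cells (ARE-driven beta-lactamase, 2,000 cells/well) to compounds, FRET substrate was applied for 2 h at room temperature and fluorescence intensity recorded.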
Assay [6] is described as follows: qHTS assay for small molecule agonists of the antioxidant response element (ARE) signaling pathway - cell viability counter screen (AID 743203; calls by dose curve; further: nearly all actives have a fitted effect of over 55% in size). In a few lines: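 Viability counter screen: CellTiter-Glo luminescence, read after 30 min at room temperature, in ARE-bla HepG2 wells. Compound exposure lasted 16 h at 37C/5% CO2, following a 5 h pre-incubation of the cells after plating.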

Assay [7] is described as follows: qHTS assay for small molecule activators of the heat shock response signaling pathway (AID 743210; active means well fitted activation curve with a large enough effect in the signal ratio in the repeat runs, with a control signal flat, not every such curve was filed as active; the % refers to the signal ratio; further: series mostly up to about 63 µM). Summed up: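 Heat shock element–beta-lactamase HeLa reporter cells; qHTS with compounds for 5 h at 37 C; detection by FRET substrate fluorescence after 2.5 h at RT.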
The nature of assay [8]: qHTS assay to identify small molecule agonists of the peroxisome proliferator-activated receptor delta (PPARd) signaling pathway - cell viability counter screen (AID 743211). Further: nearly all actives have a fitted effect of over 55% in size. In a few lines: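 Multiplexed format: after the 2 h room-temperature LiveBLAzer B/G FRET step, CellTiter-Glo was added to the same wells. Luminescence after 30 min gave cell viability; compound exposure was 17 h at 37C.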

Assay [9] has as its target Peroxisome proliferator-activated receptor delta (Homo sapiens) (UniProt Q03181). Description: qHTS assay to identify small molecule agonists of the peroxisome proliferator-activated receptor delta (PPARd) signaling pathway (AID 743212; calls by dose curve). Summed up: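 Beta-lactamase reporter read by fluorescence (LiveBLAzer B/G FRET, 2 h, room temperature). Test agents, in DMSO, incubated at 37 C with PPARd-bla HEK293H cells.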

The nature of assay [10]: qHTS assay to identify small molecule antagonists of the peroxisome proliferator-activated receptor delta (PPARd) signaling pathway - cell viability counter screen (AID 743213). Further: nearly all actives have a fitted effect of over 50% in size. Summed up: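 Viability counter-screen, qHTS format: PPARd-bla HEK293H, L165041 300 nM final, 17 h compound exposure at 37 C, CellTiter-Glo luminescence after 30 min RT.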
In assay [11] the target is Peroxisome proliferator-activated receptor delta (Homo sapiens) (UniProt Q03181). As to the kind of experiment: qHTS assay to identify small molecule antagonists of the peroxisome proliferator-activated receptor delta (PPARd) signaling pathway (AID 743215; active means well fitted inhibition curve with a large enough effect in the signal ratio in the repeat runs, not every such curve was filed as active; the % refers to the signal ratio;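 further: cells stimulated with agonist L165041 at 300 nM final during compound exposure; series mostly up to about 62 µM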). In a few lines:
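Agonist L165041 (300 nM final) added with compound to PPARd-bla HEK293H UAS-bla reporter cells; 17 h incubation at 37 C. Read-out: LiveBLAzer FRET substrate, 2 h at room temperature, fluorescence intensity.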

Assay [12] can be described thus: qHTS assay to identify small molecule agonists of the farnesoid-X-receptor (FXR) signaling pathway - cell viability counter screen (AID 743218). Further: nearly all actives have a fitted effect of over 45% in size. Summed up: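 Viability counter screen in the same wells: CellTiter-Glo luminescence, 30 min room-temperature incubation, measured after the beta-lactamase read. Cells were GeneBLAzer FXR-UAS-bla HEK 293T, compound-treated 16 h at 37C.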

The nature of assay [13]: qHTS assay to identify small molecule antagonists of the farnesoid-X-receptor (FXR) signaling pathway - cell viability counter screen (AID 743221; active means well fitted cell-killing curve with a large enough effect in the repeat runs, not every such curve was filed as active; further: nearly all actives have a fitted effect of over 50% in size). In a few lines: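 CellTiter-Glo, 30 min RT, luminescence; same wells as the LiveBLAzer FRET read. Cells: FXR-UAS-bla HEK 293T. Treatment: compound with chenodeoxycholic acid 50 uM final, 16 h at 37 C.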
The target in assay [14] is Vitamin D3 receptor (Homo sapiens) (UniProt P11473). As to the kind of experiment: qHTS assay to identify small molecule agonists of the vitamin D receptor (VDR) signaling pathway (AID 743222; calls by dose curve). Summed up:
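Agonist mode, beta-lactamase reporter: fluorescence from LiveBLAzer B/G FRET substrate (2 h, room temperature) read after 16 h compound treatment at 37 C of VDR-bla cells, which were pre-incubated 4 h after seeding.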

Assay [15] has the same target. As to the kind of experiment: qHTS assay to identify small molecule antagonists of the vitamin D receptor (VDR) signaling pathway (AID 743223; active means well fitted inhibition curve with a large enough effect in the signal ratio in the repeat runs, not every such curve was filed as active; the % refers to the signal ratio). In a few lines:
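After VDR-bla cells are plated and left 4 h at 37C, DMSO-dissolved compounds and 3 nM (final) calcitriol agonist are added. Incubation continues 16 h at 37C; FRET beta-lactamase substrate then develops 2 h at room temperature.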

A short description of assay [16]: qHTS assay for small molecule activators of the heat shock response signaling pathway - cell viability counter screen (AID 743209). Further: nearly all actives have a fitted effect of over 50% in size. In a few lines: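 Cytotoxicity counter screen run in the same wells as the heat-shock bla reporter assay: HeLa HSE-bla cells, 5 h compound exposure at 37 C, viability read by CellTiter-Glo luminescence.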
Assay [17] concerns the target Peroxisome proliferator-activated receptor gamma (Homo sapiens) (UniProt P37231). As to the kind of experiment: qHTS assay to identify small molecule antagonists of the peroxisome proliferator-activated receptor gamma (PPARg) signaling pathway (AID 743191; calls by dose curve; further: series mostly up to about 63 µM; nearly all actives have a fitted effect of over 30% in size). Summed up: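 GeneBLAzer PPARg UAS-bla HEK293H cells carrying a UAS-driven beta-lactamase reporter were plated at 3000 cells/well, preincubated 5 h at 37C, then given compound for 17 h at 37C; LiveBLAzer B/G FRET substrate was read after 1 h at room temperature.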

In assay [18] the target is Bile acid receptor (Homo sapiens) (UniProt Q96RI1). As to the kind of experiment: qHTS assay to identify small molecule antagonists of the farnesoid-X-receptor (FXR) signaling pathway (AID 743217; active means well fitted inhibition curve with a large enough effect in the signal ratio in the repeat runs, not every such curve was filed as active; the % refers to the signal ratio). In a few lines: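 Antagonist mode: chenodeoxycholic acid at 50 uM final stimulates a UAS-driven beta-lactamase reporter in HEK 293T FXR-bla cells during 16 h, 37C compound exposure. Read-out is FRET substrate fluorescence after 2 h at room temperature.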

For assay [19] the target is unchanged. Description: qHTS assay to identify small molecule agonists of the farnesoid-X-receptor (FXR) signaling pathway (AID 743220; active means well fitted activation curve with a large enough effect in the signal ratio in the repeat runs, not every such curve was filed as active; the % refers to the signal ratio). Summed up: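 FXR-UAS-bla HEK 293T cells carrying a UAS-driven beta-lactamase reporter were plated for 5 h at 37C/5% CO2, then exposed to DMSO-dissolved Tox21 10K compounds for 16 h at 37C. A LiveBLAzer B/G FRET substrate was loaded for 2 h at room temperature before fluorescence reading.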

Assay [20] addresses Aryl hydrocarbon receptor (Homo sapiens) (UniProt P35869). As to the kind of experiment: qHTS assay to identify small molecule that activate the aryl hydrocarbon receptor (AhR) signaling pathway (AID 743085).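 Further: HG2L7.5c1 human HepG2 liver cells with stably integrated DRE-driven firefly reporter; series mostly up to about 70 µM; nearly all actives have a fitted effect of over 15% in size.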 In a few lines:
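Reporter assay in engineered HepG2 line HG2L7.5c1, whose plasmid carries twenty dioxin responsive elements upstream of firefly luciferase. Treatment lasted 24 h at 37C; ONE-Glo luminescence gauged induction.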

Chain of Peroxisome proliferator-activated receptor delta (Homo sapiens) (Q03181 whole entry, looked up): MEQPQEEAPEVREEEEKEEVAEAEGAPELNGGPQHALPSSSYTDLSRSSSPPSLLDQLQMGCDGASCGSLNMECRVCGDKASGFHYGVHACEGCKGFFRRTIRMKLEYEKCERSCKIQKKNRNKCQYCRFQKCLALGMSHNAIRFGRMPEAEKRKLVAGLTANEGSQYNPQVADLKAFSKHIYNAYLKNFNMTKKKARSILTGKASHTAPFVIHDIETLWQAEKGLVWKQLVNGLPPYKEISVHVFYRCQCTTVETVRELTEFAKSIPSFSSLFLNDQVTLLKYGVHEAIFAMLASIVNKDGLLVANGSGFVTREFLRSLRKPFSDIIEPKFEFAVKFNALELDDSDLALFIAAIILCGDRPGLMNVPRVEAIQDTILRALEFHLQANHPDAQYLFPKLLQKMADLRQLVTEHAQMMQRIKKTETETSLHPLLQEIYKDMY
Chain of Bile acid receptor (Homo sapiens) (Q96RI1 whole entry, looked up): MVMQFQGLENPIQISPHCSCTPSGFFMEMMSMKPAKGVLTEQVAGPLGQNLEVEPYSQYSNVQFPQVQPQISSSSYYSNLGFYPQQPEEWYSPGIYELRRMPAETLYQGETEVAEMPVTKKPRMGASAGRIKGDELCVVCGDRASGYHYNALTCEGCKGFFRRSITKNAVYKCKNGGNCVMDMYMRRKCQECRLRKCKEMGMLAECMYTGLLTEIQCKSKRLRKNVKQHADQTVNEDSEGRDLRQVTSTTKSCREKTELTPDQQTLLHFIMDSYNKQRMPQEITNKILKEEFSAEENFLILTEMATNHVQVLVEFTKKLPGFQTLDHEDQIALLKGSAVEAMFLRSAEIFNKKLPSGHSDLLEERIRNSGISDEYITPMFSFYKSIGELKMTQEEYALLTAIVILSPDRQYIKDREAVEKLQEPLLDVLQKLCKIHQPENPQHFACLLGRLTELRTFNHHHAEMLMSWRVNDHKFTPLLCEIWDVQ
Chain of Vitamin D3 receptor (Homo sapiens) (P11473 whole entry, looked up): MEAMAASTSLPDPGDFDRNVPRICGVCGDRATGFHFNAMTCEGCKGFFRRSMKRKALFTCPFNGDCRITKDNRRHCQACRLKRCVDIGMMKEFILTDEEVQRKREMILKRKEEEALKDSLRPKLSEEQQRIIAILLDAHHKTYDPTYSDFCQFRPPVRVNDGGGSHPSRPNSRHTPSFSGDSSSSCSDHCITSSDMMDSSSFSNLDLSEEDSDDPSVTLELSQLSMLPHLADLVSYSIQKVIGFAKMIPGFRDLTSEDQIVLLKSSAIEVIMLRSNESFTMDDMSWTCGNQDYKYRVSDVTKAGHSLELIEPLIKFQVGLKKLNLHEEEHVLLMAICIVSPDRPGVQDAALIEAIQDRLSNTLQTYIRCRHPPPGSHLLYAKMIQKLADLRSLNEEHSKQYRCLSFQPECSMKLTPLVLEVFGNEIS
Chain of Peroxisome proliferator-activated receptor gamma (Homo sapiens) (P37231 whole entry, looked up): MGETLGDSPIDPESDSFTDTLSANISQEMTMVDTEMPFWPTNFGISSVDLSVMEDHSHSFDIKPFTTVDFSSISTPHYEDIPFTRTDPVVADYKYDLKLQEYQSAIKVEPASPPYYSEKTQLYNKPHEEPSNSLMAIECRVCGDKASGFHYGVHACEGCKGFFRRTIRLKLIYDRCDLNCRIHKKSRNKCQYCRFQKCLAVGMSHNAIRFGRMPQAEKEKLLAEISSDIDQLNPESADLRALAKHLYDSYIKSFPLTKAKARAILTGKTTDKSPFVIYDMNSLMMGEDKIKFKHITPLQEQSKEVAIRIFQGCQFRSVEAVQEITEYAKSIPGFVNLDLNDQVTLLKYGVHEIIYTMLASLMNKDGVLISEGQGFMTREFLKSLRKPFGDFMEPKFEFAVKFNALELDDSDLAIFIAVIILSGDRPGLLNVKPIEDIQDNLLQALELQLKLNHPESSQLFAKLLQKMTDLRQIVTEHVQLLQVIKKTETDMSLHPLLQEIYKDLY
Chain of Aryl hydrocarbon receptor (Homo sapiens) (P35869 whole entry, looked up): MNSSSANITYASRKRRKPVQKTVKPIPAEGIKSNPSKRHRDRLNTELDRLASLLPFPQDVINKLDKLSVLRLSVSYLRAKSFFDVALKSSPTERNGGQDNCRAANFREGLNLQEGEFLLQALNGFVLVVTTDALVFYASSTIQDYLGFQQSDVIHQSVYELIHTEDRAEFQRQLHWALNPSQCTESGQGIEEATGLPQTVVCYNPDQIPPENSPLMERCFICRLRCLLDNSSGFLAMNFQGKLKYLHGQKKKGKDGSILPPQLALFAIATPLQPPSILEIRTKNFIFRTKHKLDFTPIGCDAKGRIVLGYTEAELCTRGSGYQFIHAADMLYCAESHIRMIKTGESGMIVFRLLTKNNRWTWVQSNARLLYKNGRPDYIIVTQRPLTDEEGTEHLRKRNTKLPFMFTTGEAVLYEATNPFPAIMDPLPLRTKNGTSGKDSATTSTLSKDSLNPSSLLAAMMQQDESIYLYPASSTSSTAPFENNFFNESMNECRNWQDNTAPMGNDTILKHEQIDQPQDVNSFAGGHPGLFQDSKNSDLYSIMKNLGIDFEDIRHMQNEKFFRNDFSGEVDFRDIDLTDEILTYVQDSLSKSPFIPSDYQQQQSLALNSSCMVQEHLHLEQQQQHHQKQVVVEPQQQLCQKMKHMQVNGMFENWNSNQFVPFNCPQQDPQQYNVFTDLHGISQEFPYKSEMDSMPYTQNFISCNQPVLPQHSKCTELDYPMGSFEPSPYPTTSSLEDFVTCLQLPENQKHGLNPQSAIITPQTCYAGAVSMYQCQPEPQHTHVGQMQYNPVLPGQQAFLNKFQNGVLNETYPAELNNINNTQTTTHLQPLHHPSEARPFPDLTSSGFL

As to `CC(=O)Nc1cc(S(=O)(=O)O)cc2cc(S(=O)(=O)O)c(N=Nc3ccccc3)c(O)c12`, the values for the Potency in assay [1] and in assay [2] were 24.3 µM (active) and 19.3 µM (active), respectively. The Potency result in assay [3], in assay [4], in assay [5], in assay [6], in assay [7] and in assay [8] was “inactive” throughout. Further, the Potency result in assay [9], in [10], in [11], in [12], in assay [13] and in assay [14] was “inactive” each time. Besides, the Potency entry in assay [15] was “inactive”.
As for `O=C(O)CCC(=O)C(=O)O`, the Potency entry in assay [1], in assay [2], in assay [3], in assay [4], in [5] and in [6] was “inactive” throughout. Moreover, the Potency result in [16], in assay [7], in [8], in assay [10], in [12] and in assay [13] was “inactive” each time. Moreover, the Potency result in [14] and in assay [15] was “inactive” each time.
For `O=C(CCCN1CC=C(n2c(=O)[nH]c3ccccc32)CC1)c1ccc(F)cc1`, the Potency result in assay [1], in [2], in assay [3], in assay [17], in [4] and in assay [5] was “inactive” each time. Moreover, the Potency result in [6], in [16], in [7], in [9], in [11] and in assay [13] was “inactive” each time.
Turning to `CCOC(=O)c1ccc(I)cc1`, the Potency entry in assay [1], in [2], in assay [3], in assay [17], in assay [4] and in assay [5] was “inactive” each time. Further, the Potency entry in assay [6], in assay [16], in assay [7], in assay [8], in assay [9] and in assay [10] was “inactive” throughout. For the same compound, the Potency result in assay [11], in assay [18], in [12], in assay [19], in assay [14] and in assay [15] was “inactive” in each case.
Turning to `CCCCCCCC/C=C\CCCCCCCCCCCC(=O)O`, the Potency result in assay [1], in [2], in assay [3], in assay [4], in assay [5] and in assay [6] was “inactive” in each case. In addition, the Potency entry in assay [16], in assay [7], in assay [8], in assay [9], in [10] and in assay [11] was “inactive” throughout. The Potency entry in assay [18], in assay [12], in [19] and in [13] was “inactive” each time.
With `CC(=O)OCC(=O)NCCCOc1cccc(CN2CCCCC2)c1`, the Potency result in [1], in [2], in assay [3], in assay [4], in [5] and in [6] was “inactive” throughout. Also, the Potency entry in [7], in assay [8], in assay [9], in assay [18], in assay [12] and in assay [19] was “inactive” throughout. The Potency result in assay [13] and in assay [15] was “inactive” each time.
For the compound `Cc1cccc(N(C)C(=S)Oc2ccc3c(c2)CCC3)c1`, the Potency entry in assay [1], in assay [20], in assay [4], in assay [6], in [16] and in [7] was “inactive” each time. The Potency entry in [8], in [9], in [10], in [11], in [18] and in [12] was “inactive” in each case. Also, the Potency entry in assay [19], in [14] and in [15] was “inactive” each time.
Consider `Cc1cc(C)cc(N)c1`, for which the Potency entry in [1], in assay [2], in [17], in [4], in assay [5] and in assay [6] was “inactive” each time. For the same compound, the Potency result in assay [16], in [7], in assay [8], in assay [9], in assay [10] and in assay [11] was “inactive” throughout. In addition, the Potency entry in assay [18], in [12], in [19], in assay [13], in assay [14] and in assay [15] was “inactive” throughout.

The values are drawn from PubChem BioAssay (Tox21).
